From PubChem
Shown are actives, neighbours in structure and some others; about 7.6% of the full set was active somewhere.
RORg inh = ROR gamma (mouse) transcription inhibition | P51450 | Drosophila S2 Gal4-RORgamma UAS-luciferase reporter, 20 h | Potency, µM (doses to about 53.6 µM), inactives show at the top dose activity change, negative = inhibition, most hits filed as inhibitors | actives 5.4% (n = 310,000); further: potency means the concentration at half of the fitted maximal effect; on the % scale 0 is the no-effect control and ±100 the full control effect; nearly all actives have a fitted effect of over 60% in size
Target sequence (P51450 whole entry, looked up, the tested form may be a part): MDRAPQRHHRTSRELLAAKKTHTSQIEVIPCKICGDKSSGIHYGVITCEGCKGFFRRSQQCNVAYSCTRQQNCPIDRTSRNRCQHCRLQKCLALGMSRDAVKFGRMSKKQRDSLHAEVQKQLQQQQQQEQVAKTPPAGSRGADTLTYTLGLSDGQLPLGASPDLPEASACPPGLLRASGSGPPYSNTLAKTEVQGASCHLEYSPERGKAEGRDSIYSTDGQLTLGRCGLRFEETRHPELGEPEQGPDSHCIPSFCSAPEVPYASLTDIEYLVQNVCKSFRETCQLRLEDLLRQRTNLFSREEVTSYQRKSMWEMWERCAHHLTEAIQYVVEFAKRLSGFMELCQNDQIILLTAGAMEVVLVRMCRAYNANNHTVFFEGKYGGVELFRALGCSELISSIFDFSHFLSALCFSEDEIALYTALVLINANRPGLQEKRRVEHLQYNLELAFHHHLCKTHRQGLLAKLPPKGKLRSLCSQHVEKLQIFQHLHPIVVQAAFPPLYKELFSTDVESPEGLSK
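Read-out: Photinus luciferase luminescence; inhibitors lower reporter signal. Insect Schneider cells with Gal4-ROR gamma fusion under metallothionein promoter, UAS reporter; 700 uM final copper sulfate induction, 20 hr, ambient temperature.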
VP16 counter = counter-screen for ROR gamma inhibitors: Gal4-VP16 reporter; Drosophila S2 Gal4-VP16 UAS-luciferase, luminescence, 20 h; actives 3.5% (n = 310,000); Potency, µM (titrated, usually from 53.6 µM), inactives show at the highest dose activity, negative = inhibition, most hits filed as inhibitors;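 further: Gal4-VP16 expression switched on by copper sulfate through the metallothionein promoter; potency means the concentration at half of the fitted maximal effect; on the % scale 0 is the no-effect control and ±100 the full control effect; nearly all actives have a fitted effect of over 50% in size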
p53 reactivation = mutant p53 re-activation in reporter cells; H1299 p53-A138V BP100-luciferase reporter, luminescence, 24 h; actives 0.063% (n = 320,000); Potency, µM (top dose mostly 92.2 µM), without a hit: top-dose activity change, positive = activation, most hits filed as activators; further: potency means the concentration at half of the fitted maximal effect; % of control where 0% means no effect; nearly all actives have a fitted effect of over 45% in size
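p53-null H1299 cells stably carrying temperature-sensitive p53-A138V and a BP100-luciferase reporter were pinned with compounds (4-point, 1:5 series) and held 24 hrs at 37 deg C. Luminescence was read 10 min after detection reagent.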
ELG1 repair inh = blocks ELG1-dependent DNA repair in HEK293T cells. HEK293T ELG1-luciferase reporter, luminescence, 16 h; DNA damage induced by 5-fluorouridine. Potency, µM (doses to about 46.1 µM), without a hit: at the top dose activity change, negative = inhibition, most hits filed as inhibitors. actives 2.3% (n = 330,000). AID 504467; further: potency means the concentration at half of the fitted maximal effect; on the % scale 0 is the no-effect control and ±100 the full control effect; nearly all actives have a fitted effect of over 55% in size
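HEK293T cells expressing luciferase-tagged ELG1 (2,000/well) received 5-Fluorouridine plus compound or DMSO for 16 hr at 37 °C. Luciferase was read by ONE-Glo luminescence after 30 min at room temperature.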
BRCA1 expr up = BRCA1 expression activation; MCF7-BRCA1-FFLuc reporter, luminescence, 48 h; response scale: scaled: vehicle 0%, 10 µM genistein 100%; Potency, µM (series often up to 46.1 µM), without a hit: top-dose activation, actives largely listed as activators; actives 1.1% (n = 380,000); AID 624202; further: potency means the concentration at half of the fitted maximal effect; nearly all actives have a fitted effect of over 80% in size
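Using MCF7 cells harboring a BRCA1 firefly luciferase reporter, plated 2 h before compound pinning, the screen measured luminescence after 48 h incubation. Responses were normalized to DMSO and 10 microM genistein, then fitted for concentration-effect.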
Giardia kill = kills Giardia lamblia. Giardia lamblia trophozoite viability. activity change, % at 7.66 µM, hits read low. actives 0.15% (n = 340,000). AID 540267; in the data active means activity change below about -80%; inconclusive means between about -30% and that limit;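 further: parasites exposed to compound for two days anaerobically before the ATP read; on the % scale 0 is the no-effect control and ±100 the full control effect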
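Giardia lamblia trophozoites (100 cells/well) were incubated with compounds for 48 h at 37 deg C under anaerobic conditions. Viability was read as ATP content by one-step luminescence after 15-30 min at room temperature.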
Starred values were filed as active, the others as inactive; ? = inconclusive; . = no result shown; [ ] = remark or other dose. Unless noted, the call rests on the fitted dose curve; in most records, active means well fitted curve in the direction sought with a large enough effect; inconclusive means small, poorly fitted or top-dose-only effect, or another doubt; inactive means no such curve, though single readings can be large; an effect the other way counts as inactive or inconclusive.

SMILES	RORg inh	VP16 counter	p53 reactivation	ELG1 repair inh	BRCA1 expr up	Giardia kill
Cn1cccc1C(=O)NCc1ccc(Cl)cc1	-10.9%	-15.3%	1.9%	-4.6%	7.4%	-8.8
Nc1ccc(-c2ccc3ccccc3n2)cc1	-19.6%	11.2µM*	.	.	.	.
COc1ccc(/C=C/C(=O)NC(C)CCc2ccccc2)cc1OC (configuration not stated)	31.1%	-10.9%	-5.9%	?	-8.2%	9.4
COCCNC(=S)N/N=C(\C)CCc1ccc2c(c1)OCO2	4.47µM*	10µM*	-2.3%	2.4%	-7.3%	-8.9
Cc1cc(C)nc(SCc2ccc(C(=O)N/N=C/c3ccncc3)cc2)n1	0.0%	-1.6%	-5.4%	3.8%	-36.2%	8.5
COc1ccc(C=NN=C2c3ccccc3-c3ccccc32)cc1OC	.	.	.	.	-21.4%	11.1
COc1ccc(-n2c(SCc3ccc([N+](=O)[O-])cc3)nnc2-c2ccc(C)cc2)cc1	-3.2%	4.47µM*	4.1%	?	-67.3%	-0.3
Cc1ccc(C)c(NC(=S)N2CCN(c3cccc(C(F)(F)F)c3)CC2)c1	4.47µM*	11.2µM*	-0.9%	5.7%	-2.2%	17.7
Cc1ccc(NC(=O)c2cc3cccc([N+](=O)[O-])c3[nH]2)cc1	?	-1.6%	?	?	?	-21.5
O=C(/C=C/c1ccccc1)NC(NC(=S)Nc1ccc(C(=O)O)cc1)C(Cl)(Cl)Cl (configuration not stated)	-1.0%[10 µM]	3.2%	5.0%	18.0%	-6.5%	-23.5
CCOC(=O)/C=C1/N(C)c2ccccc2C1(C)C	-12.2%	-3.8%	0.7%	10.0%	0.0%	-20.5
O=C(Nc1cccc(-c2ccc(N3CCCCC3)nn2)c1)C(F)(F)F	6.31µM*	10µM*	-18.6%	?	-56.8%	?
O=C(OCc1cn([C@@H]2CN(C(=O)c3cccs3)[C@@H](c3ccc(Cl)cc3)C[C@H]2O)nn1)c1ccccc1	.	.	.	.	6.1%	.
CCCCn1c(N)c(N(CCOC)C(=O)C2CCCN(C(=O)c3ccc(Cl)cc3)C2)c(=O)[nH]c1=O (configuration not stated)	.	.	-6.5%	0.8%	18.7%	7.0
Cc1ccc(NC(=O)C(=O)NCC2CCCO2)cc1C (configuration not stated)	-27.0%	-7.4%	9.8%	?	?	2.7
O=C(Cc1ccc(Cl)cc1)Nc1ccc(Br)cn1	43.5%	-8.1%	12.1%	?	12.6µM*	-8.2
COc1ccc(-c2cc3nc(-c4ccccc4)cc(N4CCN(C(=O)c5ccccc5)CC4)n3n2)cc1	.	.	.	.	7.2%	.
Cc1cccc(C)c1-n1nnnc1C1(Nc2ccccc2)CCCCC1	-22.4%	?	7.8%	?	-29.3%	3.4
S=c1[nH]nc(-c2ccccn2)n1/N=C/c1ccc(Br)s1	7.08µM*	7.94µM*	9.0%	?	-52.2%	-7.9
O=S(=O)(Nc1nc2ccccc2nc1N1CCc2ccccc2C1)c1ccc(Br)cc1	7.94µM*	?	?	?	-64.8%	-15.5
Cc1cccc(NC(=S)N(CCN(C)C)Cc2cc3cc(C)cc(C)c3[nH]c2=O)c1	1.6%	-0.6%	-20.1%	?	-37.6%	24.9
O=C(O)COc1ccccc1/C=N/NC(=O)CSc1nc2ccccc2c(=O)n1-c1ccccc1	-4.4%	-1.7%	0.0%	18.6%	-3.0%	3.6
CCCCOC(=O)c1ccc(NC(=S)NC(=O)c2c(Cl)cnn2CC)cc1	7.08µM*	17.8µM*	5.4%	3.5%	0.0%	3.8
Cc1cccc(C(=O)OCC(=O)NCCNC(=O)COC(=O)c2cccc(C)c2C)c1C	12.6µM*	?	-8.3%	-4.0%	-1.3%	22.1
CCC(=O)NC(c1ccc(C)cc1)c1cc([N+](=O)[O-])c2cccnc2c1O (configuration not stated)	2.51µM*	2.82µM*	?	-18.1%	-95.6%	-9.3
CCOC(=O)CSc1nc2ccc(N3CCOCC3)cc2c(=O)n1Cc1ccccc1	12.6µM*	?	1.0%	?	-2.4%[1.84 µM]	5.4
